The values below come from ChEMBL document CHEMBL3988442, “University of Dundee, Small-Polar-MMV Screening Library” (2021).

Assay [1] concerns the target T1, Aspartate--tRNA(Asp/Asn) ligase (Mycobacterium tuberculosis (strain ATCC 25618 / H37Rv)) (UniProt P9WFW3). Further: in the data most compounds retested in dose-response had high values.
T1 sequence (whole entry): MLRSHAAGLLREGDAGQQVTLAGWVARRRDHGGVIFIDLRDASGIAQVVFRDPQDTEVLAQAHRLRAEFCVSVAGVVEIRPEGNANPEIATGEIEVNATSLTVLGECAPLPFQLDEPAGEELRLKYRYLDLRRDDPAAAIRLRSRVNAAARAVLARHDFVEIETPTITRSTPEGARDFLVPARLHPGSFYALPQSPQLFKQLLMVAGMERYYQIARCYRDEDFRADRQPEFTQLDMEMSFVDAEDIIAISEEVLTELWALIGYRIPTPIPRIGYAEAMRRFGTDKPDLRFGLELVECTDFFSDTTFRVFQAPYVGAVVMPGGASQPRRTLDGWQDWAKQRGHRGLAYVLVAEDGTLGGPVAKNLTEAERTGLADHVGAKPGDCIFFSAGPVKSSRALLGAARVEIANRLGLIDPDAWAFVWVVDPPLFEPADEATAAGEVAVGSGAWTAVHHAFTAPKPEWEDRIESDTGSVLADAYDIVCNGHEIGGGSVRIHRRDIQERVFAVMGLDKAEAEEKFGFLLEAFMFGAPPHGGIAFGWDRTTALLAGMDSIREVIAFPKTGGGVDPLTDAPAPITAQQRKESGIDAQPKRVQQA
As to the kind of experiment: Assay for Asp RNA synthetase-1 from Mycobacterium tuberculosis. Format: functional. Details: scale not given: direction of the effect not stated beside the values. The settings on record: 30 µM.

The target in assay [2] is Shiga toxin 2 (Escherichia coli O157:H7) (UniProt P09385+P09386). As to the kind of experiment: E. coli 0.157:H7 Shiga Toxin SOP - stx2 screening assay. The settings on record: 30 µM. Set-up: scale not given: direction of the effect not stated beside the values. Format: functional.

Regarding `CCOc1cc(C(=O)N2CCCC(c3noc(C)n3)C2)ccn1` (configuration not stated), the Percent Effect in assay [1] turned out to be 0.253%; in assay [2], 28.1%.

As for `O=C(CN1CCCCC1Cn1cncn1)NCCc1ccc(F)cc1` (configuration not stated), the values for the Percent Effect in assay [1] and in assay [2] were 3.25% and -5.15%, respectively.

With `Cn1ccnc1CN1CCCN(C(=O)c2ccc(Cl)o2)CC1`, the Percent Effect in assay [1] is -4.19%; in assay [2], 17.7%.

In the case of `Cc1nc(C)n(C2CCCN(C(=O)c3cc(C(N)=O)cs3)C2)n1` (configuration not stated), the Percent Effect in assay [1] was -5.92%; in assay [2], -13.1%.

As for `Cc1cc(C)n(CC2CCCN2C(=O)c2cnn(C)c2C2CC2)n1` (configuration not stated), the Percent Effect in assay [1] was 1.84%; in assay [2], 1.91%.

For the compound `CN1CCCC1c1ccc(C(=O)N2CCc3ccccc3C2)s1` (configuration not stated), the Percent Effect in assay [1] was -5.54%; in assay [2] it was -38.1%.

Regarding `COC(=O)c1cccc(C(=O)N2CCN(c3ccccc3F)CC2)n1`, the figures for the Percent Effect in assay [1] and in assay [2] were -0.801% and -16.2%, respectively.

Take `CC(C)n1[nH]c(=O)c2c1NC(=O)CC2c1cccc(OC(F)F)c1` (configuration not stated): the Percent Effect was 0.474% in assay [1] and -12.1% in assay [2].

For `CCOc1cc(C)nc(N2CCN(C(=O)c3ccnn3C)CC2)n1`, the Percent Effect is -2.8% in assay [1] and 2.54% in assay [2].

As to `COCCCNc1nccc(-c2c[nH][nH]c2=O)n1`, the Percent Effect in assay [1] was 6.51%; in assay [2], -55.9%.

Consider `O=C(Cc1ccccc1Cl)N1CCCC(n2cncn2)C1` (configuration not stated), for which the Percent Effect was -1.83% in assay [1] and -37.6% in assay [2].

Regarding `CCCN1CC(C(=O)Nc2ccccn2)CC1=O` (configuration not stated), the results for the Percent Effect in assay [1] and in assay [2] were -1.33% and 1.5%, respectively.

`COc1ncc(C2(O)CCN(Cc3cccs3)CC2)c(OC)n1`: the Percent Effect in assay [1] is -0.868%; in assay [2] it was -24.4%.

For the compound `CCc1nccn1C1CCCN(C(=O)CCCNc2ncccn2)C1` (configuration not stated), the values for the Percent Effect in assay [1] and in assay [2] were -4.79% and 8.61%, respectively.

On to `COc1ccc(Br)c(C(=O)NCCNc2ccc(C(F)(F)F)cn2)c1`, for which the Percent Effect in assay [1] was 7.7%; in assay [2] it was 23.3%.

Regarding `CC(C)(C)C(=O)N1CCCC1c1nc(O)cc(-c2ccccn2)n1` (configuration not stated), the Percent Effect in assay [1] is -4.27%; in assay [2], 5.71%.

`Cc1noc(C)c1CN1CC2(CCN(C(=O)c3cscn3)CC2)CC1=O`: the Percent Effect in assay [1] is 6.36%; in assay [2], -13.6%.

For the compound `Cc1noc(C)c1C1CCCN1C(=O)CN1CC2(CCNCC2)OC1=O` (configuration not stated), the Percent Effect was -0.658% in assay [1] and -21% in assay [2].

In the case of `COc1ccc(NC(C)C(=O)NCCc2cccs2)cc1F` (configuration not stated), the Percent Effect in assay [1] was 7.04%; in assay [2], -24.3%.

Consider `CC(=O)NCC(=O)N1C[C@H](OCc2cccnc2)[C@H]2COC[C@H]21`, for which the values for the Percent Effect in assay [1] and in assay [2] were -1.31% and -22.3%, respectively.

Take `CNC(=O)C1(CCCc2cccnc2)CCCCN1` (configuration not stated): the Percent Effect in assay [1] came out at 0.849%; in assay [2], 0.867%.

Take `O=C1CC(c2ccncc2)c2c(c(C(=O)O)cn2-c2ccc(F)cc2)N1` (configuration not stated): the Percent Effect in assay [1] is 2.32%; in assay [2], -17.3%.

Take `Cc1csc(N2CCN(CCc3ccccn3)CC2C)n1` (configuration not stated): the Percent Effect is -6.27% in assay [1] and -7.75% in assay [2].

With `COc1ncccc1CNC(=O)NCCNC(=O)c1ccco1`, the Percent Effect in assay [1] is -10.1%; in assay [2], -25%.

Regarding `Cn1cc(C2CCCN2C(=O)Cc2n[nH]c3ccccc23)cn1` (configuration not stated), the Percent Effect was -9.51% in assay [1] and -33.7% in assay [2].

Take `c1cnnc(N2CCCC2CNCc2ccsc2)c1` (configuration not stated): the Percent Effect in assay [1] is -3.81%; in assay [2], -8.21%.

Consider `CCOC(=O)N1CCN(C(=O)c2sc(-c3ccccc3F)nc2C)CC1`, for which the Percent Effect in assay [1] is 3.76%; in assay [2], -8.58%.

Take `NC(=O)C1CCN(Cn2nc(-c3ccc(F)cc3)oc2=O)CC1`: the values for the Percent Effect in assay [1] and in assay [2] were 4.96% and -69.6%, respectively.

With `Cc1nc(C)n(CC2CCCN2CCCOc2ccc(F)cc2)n1` (configuration not stated), the Percent Effect in assay [1] is -8.6%; in assay [2], 0.578%.

Take `O=C(Nc1ncn(CC(=O)N2CCCCCC2)n1)C1CCCO1` (configuration not stated): the Percent Effect is -0.233% in assay [1] and 29.5% in assay [2].

Take `COCCN(Cc1ccoc1)C(=O)c1c(F)cccc1Cl`: the Percent Effect in assay [1] is -3.31%; in assay [2] it was 5.86%.

Turning to `Cc1cccc(CNC(=O)CNc2cc(CO)ccc2Cl)c1`, the Percent Effect in assay [1] was determined as 5.12%; in assay [2] it was 0.559%.

For the compound `Cc1nccn1Cc1nnc(C2CCCN(Cc3cccnc3)C2)n1C` (configuration not stated), the results for the Percent Effect in assay [1] and in assay [2] were -2.79% and 4.73%, respectively.

In the case of `Cc1ncsc1C(=O)NCCSCCCO`, the Percent Effect in assay [1] is -4.34%; in assay [2], -35.1%.

On to `Cn1nc(C2CCCN(Cc3cccc(F)c3)C2)c2nccnc21` (configuration not stated), for which the Percent Effect in assay [1] is -0.491%; in assay [2], 14.8%.

`Cc1ccc(S(=O)(=O)Nc2ccc(=O)n(C)c2)cc1`: the Percent Effect in assay [1] is 26.8%; in assay [2], -7.78%.
